The record followed here is PubChem BioAssay (NCATS).

What all share (experiment): qHTS profiling for inhibitors of Plasmodium falciparum proliferation (AID 504749); further: nearly all actives have a fitted effect of over 60% in size
Settings in all cases: P. falciparum in erythrocytes, SYBR Green DNA, 72 h; series mostly up to 28.7 µM
On the technique in general: qHTS replaces the single test concentration by a dilution series.

For one experiment, the system named is AA1029. A digest of the protocol: (§1)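 Readout was DNA-dye fluorescence from lysed cultures, ex 485/em 535 nm. Parasitized red cells had grown 72 h with compound; data scaled between 0.29 uM artemisinin and DMSO wells and corrected using vehicle-only plates.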
The test system of the next experiment is AS120. In a few lines: as §1
Another experiment concerns C2A. In a few lines:
as §1

For another experiment, the system named is CP237. In a few lines: as §1
A further experiment concerns CP250. A digest of the protocol: as §1
In the next experiment the test system is CP256. A digest of the protocol: as §1
In a further experiment the test system is HB3. A digest of the protocol: as §1
The subject of another experiment is JCK. A digest of the protocol:
as §1

For a further experiment, the system named is N140. A digest of the protocol: as §1
The subject of the next experiment is P94_40. In a few lines:
as §1

A further experiment concerns PAD. A digest of the protocol:
as §1

The next experiment has as its system SC27B. A digest of the protocol: as §1
In another experiment the test system is TAB113. In a few lines:
as §1

The next experiment relates to CP201. A digest of the protocol:
as §1

The test system of another experiment is CP203. A digest of the protocol: as §1
The subject of another experiment is CP268. A digest of the protocol:
as §1

Another experiment concerns CP305. In a few lines: as §1
The subject of another experiment is CP315. A digest of the protocol:
as §1

A further experiment deals with CP325. A digest of the protocol:
as §1

The next experiment relates to DIV30. A digest of the protocol:
as §1

Inconclusive results are not listed. Activity calls are given as the source filed them. The call rests on the fitted dose curve; in most records, active means well fitted inhibition curve with a large enough effect; inconclusive means small, poorly fitted or top-dose-only effect; inactive means flat fitted curve, though single readings scatter.
Potency means the concentration at half of the fitted maximal effect.

As for `CC(=O)OC1C([N+]2(C)CCCCC2)C[C@H]2C3CC[C@H]4C[C@H](OC(C)=O)C([N+]5(C)CCCCC5)CC4(C)C3CCC12C` (some centres not stated), the Potency entry in the experiment on AA1029, in the experiment on AS120, in the experiment with C2A, with CP237, in the experiment with CP250 and in the experiment with CP256 was “inactive” throughout. Moreover, the Potency entry with HB3, in the experiment on JCK, with N140, in the experiment with P94_40, in the experiment with PAD and in the experiment on SC27B was “inactive” throughout. Further, in the experiment with TAB113, the Potency entry is “inactive”.
With `C#C[C@@]1(O)CC[C@@H]2[C@H]3CCC4=C/C(=N\O)CC[C@H]4[C@@H]3CC[C@]21CC`, the Potency entry in the experiment with AA1029, in the experiment on AS120, in the experiment with C2A, with CP201, with CP203 and in the experiment with CP237 was “inactive” each time. For the same compound, the Potency entry with CP250, with CP256, in the experiment on CP268, in the experiment with CP305, in the experiment on CP315 and in the experiment on CP325 was “inactive” each time. Also, the Potency result with DIV30, with HB3, with JCK, with N140, with P94_40 and with PAD was “inactive” in each case. For the same compound, the Potency result with SC27B and with TAB113 was “inactive” in each case.
As for `C/C=C1/NN(CCCN2CCN(c3cccc(Cl)c3)CC2)C(=O)N1CCOc1ccccc1`, the Potency result in the experiment on AA1029, with AS120, in the experiment with C2A, in the experiment with CP201, in the experiment on CP250 and in the experiment with CP256 was “inactive” in each case. For the same compound, the Potency result in the experiment with CP268, in the experiment with CP305, in the experiment on CP315, in the experiment with CP325, in the experiment with HB3 and in the experiment on JCK was “inactive” each time. The Potency entry in the experiment on N140, in the experiment with P94_40, in the experiment with PAD, with SC27B and in the experiment on TAB113 was “inactive” each time.
For the compound `O=C(NC(CO)C(O)c1ccc([N+](=O)[O-])cc1)C(Cl)Cl` (configuration not stated), the Potency result in the experiment on CP201, in the experiment with CP203, in the experiment on CP315, in the experiment with DIV30, in the experiment on JCK and in the experiment on PAD was “inactive” throughout. For the same compound, the Potency entry with SC27B was “inactive”. Besides, the Potency in the experiment with CP256 is 11.2 µM (active); with CP325, 6.01 µM (active).
Take `CCC(=O)OC1C(N(C)C)CC(C)O[C@H]1O[C@H]1[C@H](C)[C@@H](O[C@H]2CC(OC)[C@@H](O)C(C)O2)[C@H](C)C(=O)O[C@@H](CC)[C@](C)(O)[C@@H](O)[C@H](C)C(=O)[C@@H](C)C[C@]1(C)O` (some centres not stated): the Potency entry in the experiment on AS120, with CP201, in the experiment with CP203, in the experiment on CP237, in the experiment with CP268 and in the experiment on CP305 was “inactive” in each case. The Potency result in the experiment with CP315, with CP325, in the experiment with DIV30, in the experiment with HB3, in the experiment with JCK and in the experiment with PAD was “inactive” throughout. Further, the Potency result with SC27B and with TAB113 was “inactive” in each case.
As to `C/C(=C(/CCOC(=O)C(C)C)SS/C(CCOC(=O)C(C)C)=C(\C)N(C=O)Cc1cnc(C)nc1N)N(C=O)Cc1cnc(C)nc1N`, the Potency result with AA1029, in the experiment on AS120, with C2A, in the experiment on CP201, in the experiment with CP203 and with CP237 was “inactive” each time. The Potency result in the experiment with CP250, with CP256, in the experiment with CP268, with CP305, in the experiment with CP315 and in the experiment on CP325 was “inactive” in each case. Besides, the Potency result in the experiment on DIV30, in the experiment on HB3, in the experiment with JCK, with N140, in the experiment with P94_40 and with PAD was “inactive” each time. In addition, the Potency entry in the experiment with SC27B and in the experiment with TAB113 was “inactive” in each case.
For the compound `CC1=C(/C=C/C(C)=C\C=C\C(C)=C\C=C\C=C(C)\C=C\C=C(C)\C=C\C2=C(C)C[C@@H](O)CC2(C)C)C(C)(C)C[C@H](O)C1`, the Potency in the experiment on AA1029 is 12.6 µM (active); in the experiment on AS120 it was 12.6 µM (active); with CP237, 11.2 µM (active); in the experiment with HB3, 10 µM (active); in the experiment with N140, 7.08 µM (active); with PAD, 14.1 µM (active). Moreover, the Potency entry with CP201, with CP203, with CP256, in the experiment on CP268, in the experiment with CP305 and in the experiment on CP315 was “inactive” throughout. In addition, the Potency entry in the experiment on CP325 and with TAB113 was “inactive” in each case.
`Nc1nc(Cl)nc2c1ncn2[C@@H]1O[C@H](CO)[C@H](O)C1F` (some centres not stated): the Potency result in the experiment on AA1029, in the experiment with AS120, in the experiment on C2A, with CP201, in the experiment on CP203 and in the experiment on CP237 was “inactive” each time. The Potency entry with CP250, with CP256, in the experiment on CP268, in the experiment with CP305, with CP315 and in the experiment with CP325 was “inactive” throughout. Moreover, the Potency result in the experiment with DIV30, in the experiment with HB3, in the experiment on JCK, with N140, with P94_40 and in the experiment with PAD was “inactive” throughout. In addition, the Potency result in the experiment on SC27B and with TAB113 was “inactive” in each case.
As to `C=CCN1CC(C(=O)N(CCCN(C)C)C(=O)NCC)CC2c3cccc4[nH]cc(c34)CC21` (configuration not stated), the Potency result in the experiment on CP201, in the experiment with CP250, in the experiment on CP268, in the experiment with CP305, in the experiment with CP315 and with CP325 was “inactive” throughout. The Potency result in the experiment with DIV30, in the experiment on HB3 and in the experiment on JCK was “inactive” throughout. For the same compound, the Potency in the experiment with CP237 was 8.91 µM (active).
As for `OCC(O)C(O)C(O)C(O)CO` (configuration not stated), the Potency entry in the experiment on AA1029, in the experiment on AS120, in the experiment on C2A, in the experiment with CP201, with CP203 and in the experiment on CP237 was “inactive” throughout. For the same compound, the Potency entry with CP250, in the experiment on CP256, with CP268, with CP305, in the experiment with CP315 and in the experiment with CP325 was “inactive” each time. The Potency entry with DIV30, in the experiment on HB3, in the experiment with JCK, in the experiment with N140, with P94_40 and in the experiment with PAD was “inactive” in each case. The Potency entry in the experiment with SC27B and in the experiment on TAB113 was “inactive” in each case.
Consider `CC1=C(C/C=C(\C)CCCC(C)CCCC(C)CCCC(C)C)C(=O)c2ccccc2C1=O` (configuration not stated), for which the Potency entry in the experiment on C2A, with CP201, in the experiment on CP203, in the experiment with CP250, in the experiment with CP256 and in the experiment with CP268 was “inactive” each time. The Potency result in the experiment with CP305, in the experiment with CP315, with CP325, in the experiment with DIV30 and in the experiment with JCK was “inactive” each time. For the same compound, the Potency in the experiment with HB3 is 11.2 µM (active); in the experiment with P94_40, 4.47 µM (active); in the experiment on PAD it was 7.94 µM (active); in the experiment with TAB113, 8.91 µM (active).
For `C=C1CCC(O)C/C1=C/C=C1\CCC[C@]2(C)[C@@H]([C@H](C)/C=C/[C@H](C)C(C)C)CC[C@@H]12` (some centres not stated), the Potency entry with AA1029, with CP201, in the experiment with CP203, in the experiment with CP237, in the experiment on CP268 and in the experiment on CP305 was “inactive” in each case. Further, the Potency result in the experiment with CP315, in the experiment with CP325 and in the experiment on DIV30 was “inactive” each time. Also, the Potency in the experiment on JCK was 0.708 µM (active).
For the compound `CC[C@H]1OC(=O)[C@H](C)C(=O)[C@H](C)[C@@H](OC2O[C@H](C)C[C@H](N(C)C)[C@@H]2O)[C@@](C)(OC)C[C@@H](C)C(=O)[C@@H](C)C2N(CCCCn3cnc(-c4cccnc4)c3)C(=O)O[C@@]21C` (some centres not stated), the Potency entry in the experiment with C2A, in the experiment with CP201, in the experiment on CP203, in the experiment with CP250, in the experiment on CP256 and in the experiment on CP268 was “inactive” in each case. Moreover, the Potency entry in the experiment on CP305, in the experiment with CP315 and in the experiment on CP325 was “inactive” throughout. In addition, the Potency in the experiment with PAD was 11.2 µM (active).
